# From ChEMBL document CHEMBL3433997, “St. Jude Leishmania screening dataset” (2016)
# How the values were obtained:
# Format in all cases: functional
# [1] = biological target: Solute carrier family 2, facilitated glucose transporter member 1 (Homo sapiens) (UniProt P11166); assay: ST_JUDE_LEISH: Cytotoxicity at 2uM final concentration against transgenic Leishmania Mexicana promastigotes LmGLUT1 that are glucose transport deficient and complemented with the human glucose transporter GLUT1. Activity is measured by DNA content using SYBR green in vitro
# [2] = biological target: Hexose transporter 1 (Plasmodium falciparum) (UniProt O97467); assay: ST_JUDE_LEISH: Cytotoxicity at 2uM final concentration against transgenic Leishmania Mexicana promastigotes LmPfHT that are glucose transport deficient and complemented with the Plasmodium falciparum hexose transporter. Activity is measured by DNA content using SYBR green in vitro
# [3] = biological target: Glucose transporter (Leishmania mexicana) (UniProt O61059); assay: ST_JUDE_LEISH: Cytotoxicity at 2uM final concentration against transgenic Leishmania Mexicana promastigotes LmGT2 that are glucose transport deficient and complemented with the L. Mexicana glucose transporter 2. Activity is measured by DNA content using SYBR green in vitro
# Chain of Solute carrier family 2, facilitated glucose transporter member 1 (Homo sapiens) (P11166 whole entry): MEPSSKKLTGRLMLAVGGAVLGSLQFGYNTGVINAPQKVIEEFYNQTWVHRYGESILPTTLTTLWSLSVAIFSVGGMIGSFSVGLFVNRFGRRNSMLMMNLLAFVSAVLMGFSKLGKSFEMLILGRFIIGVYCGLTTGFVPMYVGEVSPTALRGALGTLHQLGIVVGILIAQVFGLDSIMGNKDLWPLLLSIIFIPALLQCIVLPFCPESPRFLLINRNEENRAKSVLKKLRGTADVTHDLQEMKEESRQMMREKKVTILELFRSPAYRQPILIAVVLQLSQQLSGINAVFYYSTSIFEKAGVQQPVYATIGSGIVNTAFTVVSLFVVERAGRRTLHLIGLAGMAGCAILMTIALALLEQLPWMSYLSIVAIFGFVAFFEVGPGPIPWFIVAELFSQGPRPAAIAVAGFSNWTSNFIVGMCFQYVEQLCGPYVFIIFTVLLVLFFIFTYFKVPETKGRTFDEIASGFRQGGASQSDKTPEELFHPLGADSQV
SMILES,inhibition [1] [%],inhibition [2] [%],inhibition [3] [%]
Cc1onc(-c2ccc(Cl)cc2)c1-c1ccnn1S(=O)(=O)c1ccc(Cl)cc1,-0.16,4.29,1.91
COc1cccc(CNC(=O)c2ccnc(-c3ccc(CNCCOc4ccccc4)cc3)c2)c1,1.12,1.69,1.51
Cc1cc(-c2cccc(CNC3CCN(C)CC3)c2)ccc1S(=O)(=O)NCc1ccccc1,4.02,3.65,4.62
COc1ccc(-c2csc(C(=O)NC3CCC(N4CCC(c5ccccc5C)CC4)CC3)c2)cc1 (stereo not given),3.25,4.24,3.51
CC(C)NCc1ccc(-c2ccc(CN3CCCC(c4ccccc4)C3)cc2)c(C(=O)NCC2CCCCC2)c1 (stereo not given),-0.28,-0.36,-6.06
CC(C)(CNCc1ccc(C(F)(F)F)cc1)c1nc(-c2ccc(Cl)c(O)c2)c(-c2ccncc2)[nH]1,0.52,-0.09,0.02
O=S(=O)(NC1CCN(c2ccnc3cc(Cl)ccc23)C1)c1cccs1 (stereo not given),0.41,-0.12,1.61
Nc1nc2c(ncn2OC[C@H](CO)OCP(=O)(O)O)c(=O)[nH]1,0.43,-1.69,-1.85
CN1CCCc2ccc(NC(=O)Nc3ccc(Cl)c(Cl)c3)cc2C1,-0.95,-0.84,-1.33
Cc1cccc(-c2ccc(NC(=O)Nc3ccc4nccc(N5CCN(C)CC5)c4c3)cc2C)n1,8.09,5.32,3.13
CCn1cc2c3c(cc(C(=O)N[C@@H](Cc4ccccc4)[C@H](O)CNC4CCOCC4)cc31)N(C)S(=O)(=O)CC2,0.41,0.29,4.85
Oc1ccc(CCNCCCCCNCCCc2ccc(Cl)cc2)cc1O,2.04,-0.25,2.06
COc1ccc(-c2ccc(CN(C)C3CCC(NC(=O)c4cc5ccccc5[nH]4)CC3)cc2)cn1 (stereo not given),-1.44,-1.14,-1.54
Cc1cccc2nc(-c3ccc(-c4ccc(C(=O)NCCN5CCCC5)cc4)cc3)[nH]c12,0.86,-1.27,-0.61
Cc1cc(N[C@@H](CC(C)C)C(=O)NCc2cccs2)nc(NCCc2ccc(F)cc2)n1,0.98,-0.43,0.13
Clc1ccc2c(NN=Cc3cccnc3)ccnc2c1,6.14,0.59,5.48
O=S(=O)(c1ccc(NC(S)=NN=Cc2ccccn2)cc1)N1CCCCC1,3.4,6.75,5.11
C[C@@H](CC1CCCCC1)OC(=O)N[C@H]1CCN(C#N)C1,12.8,8.07,7.29

SMILES,inhibition [1] [%],inhibition [2] [%],inhibition [3] [%]
Cc1[nH]c(C)c(-c2ccc(-c3ccc(Cl)cc3)nc2)c(=O)c1Cl,0.56,1.71,-0.19
CCCCCCCn1c(=N)n(CC(O)c2ccc(Cl)c(Cl)c2)c2ccccc21 (stereo not given),8.14,7.92,13.2
Cc1[nH]c(C)c(-c2ccc(-c3cccc(C(F)(F)F)c3)nc2)c(=O)c1Br,9.61,8.1,6.29
Cn1nccc1C(=O)NCCNCc1ccc(-c2ccc(-c3nc4cc(F)ccc4[nH]3)cc2)cc1,1.91,4.48,5.68
CCN1CCC(N(Cc2ccc(-c3ccc(C(F)(F)F)cc3)cc2)C(=O)Cn2c(CCc3cccc(F)c3F)cc(=O)c3c2CCC3)CC1,1.27,0.83,0.64
CCOc1ccccc1CNc1nccc(NCc2ccc(Cl)cc2Cl)n1,31.3,21.2,9.92
COc1cc2c(cc1S(=O)(=O)c1ccc(NC(=O)c3cc4ccccc4s3)cc1)CCN(C)CC2,-1.48,3.2,1.94
CN1Cc2cc(NC(=O)/C=C/c3ccccc3Cl)ccc2C(C)(C)C1,10.7,8.21,6.98
O=C(Nc1ccc(-c2csc(-c3nc4ccccc4[nH]3)c2)cc1)Nc1ccc(Cl)c(Cl)c1,1.35,1.35,-1.48
COc1ccc(CNCc2cccc(-c3ccc(-c4nc5cc(C(F)(F)F)ccc5[nH]4)cc3)c2)cc1,7.79,6.65,6
O=c1nc2[nH]c3ccccc3n2c(=O)[nH]1,3.69,2.18,3.41
c1ccc2c(NCCOCCNc3c4ccccc4nc4ccccc34)c3ccccc3nc2c1,1.61,2.67,3.48
Fc1ccc2[nH]c(-c3cccc(-c4ccc(CNCCN5CCNCC5)cc4)c3)nc2c1,-0.21,-0.52,-0.74
Cc1cccc(CN2CCCN(Cc3ccc(C(=O)Nc4ccc(C(C)(C)C)cc4)cc3)CC2)c1,1.47,1.6,-0.38
C[C@@H](C(=O)N1CCOCC1)N1CC[C@H](NS(=O)(=O)c2ccc3ccnc(N)c3c2)C1=O,-1.02,-1.24,-4.28
CCN(CC)CCN(Cc1ccc(-c2ccc(C(F)(F)F)cc2)cc1)C(=O)Cn1c(CCc2ccc(F)c(F)c2F)nc(=O)c2cccnc21,0.59,0.44,-0.8
COCCNCc1cccc(-c2ccccc2CN(C(=O)c2ccc3c(c2)OCO3)c2ccc(OC)cc2)c1,4.69,4.93,3.25
